Molecules are shown by their SMILES. Values joined by “and” are separate entries in the source; they are usually repeats but may differ in a detail not shown here. Equal values may be shown once. Active and inactive are the calls of the source. Rule for the calls: active = hit-call score of the fitted dose curve at least 0.9, where 1 is the maximum; inactive = score below 0.9.

Read-out in this assay: Vascular cell adhesion molecule 1 (VCAM1), VCAM1 (gene 7412)
The experiment in a line: BSK_4H_VCAM1: BioMAP Diversity Plus: 4H Assay for Vascular cell adhesion molecule 1 (VCAM1) Biomarker Activity (AID 2283033). The note with it: primary human endothelial cells (HUVEC); actives raise or lower the signal. Here is the method:
BSK_4H is a cell-based, multiplexed-readout assay that uses umbilical vein endothelium, a human vascular primary cell, with measurements taken at 24 hours after chemical dosing in a 96-well plate.BSK_4H_VCAM1 is an assay component measured in the BSK_4H assay. It measures VCAM-1 antibody related to regulation of gene expression using ELISA technology.Data from the assay component BSK_4H_VCAM1 was analyzed into 1 assay endpoint. This assay endpoint, BSK_4H_VCAM1, was analyzed with bidirectional fitting relative to DMSO as the negative control and baseline of activity. Using a type of binding reporter, gain or loss-of-signal activity can be used to understand changes in the signaling as they relate to the gene VCAM1. Furthermore, this assay endpoint can be referred to as a primary readout, because this assay has produced multiple assay endpoints where this one serves a signaling function. To generalize the intended target to other relatable targets, this assay endpoint is annotated to the cell adhesion molecules intended target family, where the subfamily is Immunoglobulin CAM.
The levels of cell surface (or secreted, indicated by the prefix "s") biomarker endpoints were measured by ELISA. Overt cytotoxicity to cells in confluent adherent cultures (all systems other than the BT system) was assessed by measuring total protein levels using sulforhodamine B (SRB) staining in parallel cultures at the time of biomarker measurements, indicated as SRB endpoints. For proliferation assays for adherent cell types, individual cell types are cultured at sub-confluence and relative cell numbers quantified by SRB staining at time points optimized for each system (48 h: 3C and CASM3C systems; 72 h: BT and HDF3CGF systems; 96 h: SAg system). SRB was performed by staining cells with 0.1% SRB after fixation with 10% TCA and reading wells at 560 nm.Viability and proliferation of PBMC (T cells) was quantified by Alamar Blue reduction for the SAg and BT systems. For PBMC viability (referred to as PBMC Cytotoxicity within the assay endpoint names), cells were plated (75,000/well in a 96-well plate) and then chemical samples added for 1 h before addition of activators, SEB and TSST-1 (20 ng/mL final concentration each). Cells were incubated for 90 h. Then, Alamar Blue (20 uL/well) (Invitrogen, Cat DAL1100) was added for 6 h, and the plates were read with a fluorescence microplate reader at 546/580 nm (excitation/emission). For PBMC proliferation, cells were plated and activated as above but incubated for only 16 h prior to addition of Alamar Blue. Plates were read after 6 h.
A word on the AC50: it is the concentration at which the activity in the assay is half-maximal. As for `CCCCCCCCCCCC#N`, the AC50 is 20.6 µM (active). In the case of `Nc1ccc(-c2ccc(N)c(N)c2)cc1N`, the result was inactive.

As to `CC(C)(C)C(=O)CCl`, the AC50 was 25.7 µM (active). Turning to `CC(C)CCCCCCCOC(=O)c1ccccc1C(=O)OCCCCCCCC(C)C`, the result was inactive. In the case of `Oc1ccc(C2(c3ccc(O)cc3)c3ccccc3-c3ccccc32)cc1`, the AC50 was 6.91 µM (active) and 7.37 µM (active). On to `COCC(=O)N(c1c(C)cccc1C)N1CCOC1=O`, for which the result was inactive. As to `COc1ccc(CO)cc1`, the result was inactive. On to `Cc1ccc(OP(=O)(Oc2ccc(C)cc2)Oc2ccc(C)cc2)cc1` (tested in a mixture with another compound), for which the outcome was inactive. Take `c1ccc(Nc2ccc3ccccc3c2)cc1`: the AC50 is 29.5 µM (active). Turning to `O=[N+]([O-])C=Cc1ccccc1`, the AC50 was 11.5 µM (active). For the molecule `CCCOC(=O)c1ccccc1C(=O)OCCC`, the outcome was inactive. On the same count and under the same terms, the same measure for `CCCC[N+](CCCC)(CCCC)CCCC`: “inactive”. As to `CCc1cc(C)cc(CC)c1-c1c(OC(=O)C(C)(C)C)n2n(c1=O)CCOCC2`, the AC50 is 9.41 µM (active).

With `O=[N+]([O-])c1ccc(Cl)cc1`, the result was inactive. With `CC(C)(c1cc(Cl)c(O)c(Cl)c1)c1cc(Cl)c(O)c(Cl)c1`, the AC50 is 30.1 µM (active). Still for that read-out and setting: with `O=C1C(Cl)=C(Cl)C(=O)C(Cl)=C1Cl` the figure was 13.5 µM (active). For the molecule `O=C1C=CC(=O)C=C1`, the AC50 was 16.1 µM (active) and 20 µM (active). Turning to `O=P1(NCCCl)OCCCN1CCCl` (stereo not drawn), the outcome was inactive. As to `O=C(O)CCCc1ccc(N(CCCl)CCCl)cc1`, the AC50 is 27.1 µM (active) and 25.4 µM (active).

As to `Clc1ccc(-c2ccccc2)cc1`, the AC50 was 32.9 µM (active). For `O=c1[nH]c(Cl)c(Cl)cc1Cl`, the result was inactive.

`CNC(=O)Oc1cc(C)c(SC)c(C)c1`: the AC50 is 20 µM (active). As to `N#CCCCCC#N`, the result was inactive.

For the molecule `[Cd+2].[Cl-].[Cl-]`, the AC50 is 31.6 µM (active) and 27.1 µM (active). Regarding `C=CC(=O)OCC(CC)CCCC` (stereo not drawn), the AC50 was 0.159 µM (active). Regarding `C=CCN(CC=C)C(=O)C(Cl)Cl`, the result was inactive.

On to `CCC(C)c1cc([N+](=O)[O-])cc([N+](=O)[O-])c1OC(=O)C=C(C)C` (stereo not drawn), for which the AC50 is 9.17 µM (active). In the case of `Oc1cc(Cl)ccc1Cl`, the outcome was inactive. Turning to `O=S(=O)(c1ccccc1)c1ccccc1`, the result was inactive. Still for that read-out and setting: with `O=c1c2ccccc2c(=O)c2c1cc(Cl)c1[nH]c3c([nH]c12)c(Cl)cc1c(=O)c2ccccc2c(=O)c13` the entry was “inactive”; with `CC1(C)[C@H](C(=O)O[C@H](C#N)c2cccc(Oc3ccccc3)c2)[C@@H]1C=C(Br)Br`, “inactive”.

For the molecule `O=C(CCl)c1ccccc1`, the AC50 was 3.54 µM (active).

On to `COC(C)(C)CCC[C@H](C)C/C=C/C(C)=C/C(=O)OC(C)C`, for which the AC50 was 31.6 µM (active). Same read-out and setting: the same measure for `CC(C)CCCCCCCOP(=O)(Oc1ccccc1)Oc1ccccc1`: 25.1 µM (active). Take `O=[N+]([O-])O`: the result was inactive. With `CC(C)(C)C(O)C(Oc1ccc(-c2ccccc2)cc1)n1cncn1` (stereo not drawn), the AC50 was 31.5 µM (active). Turning to `CC(=O)/C=C/c1ccccc1`, the outcome was inactive. Take `CC(C)COP(=O)(OCC(C)C)OCC(C)C`: the outcome was inactive.
